In PubChem BioAssay (NCI):
About 83,000 compounds went through this panel and 20% of them were active in at least one assay; those are over-represented in the sample as a whole.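 Compound tested at a single concentration for 48 hours in 96-well plates; a percent growth value below 10 was scored as active.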 Unmarked numbers belong to inactive results. Activity calls are given as the source filed them.

The compounds below were run on HL-60(TB) leukemia (assay: NCI-60 one-dose screen, 48 h (100 = growth as untreated, 0 = no growth, -100 = all killed)). Details: 10 µM unless noted.

| SMILES | growth |
| --- | --- |
| C=CCOC(=O)C1=C(C)NC2=C(C(=O)CC(C)(C)C2)C1c1ccc(OC)cc1 (stereo not given) | 80.6% |
| CN1CCC(=C(c2ccccc2)c2ccccc2)C(c2ccccc2)C1 (stereo not given) | 88% |
| COC(=O)c1nc(N)nc(C(=O)OC)c1C(=O)c1cccc2ccccc12 | 107% |
| O=S(=O)(NCCNc1cc(-c2cn(-c3ccccc3)nc2-c2ccccc2)ccn1)c1cccc2ccccc12 | 36.4% |
| COc1ccc(-c2nc(/C=N/Nc3cc(C)nc4ccc(Br)cc34)c(C)o2)cc1 | -51.5% (active) |
| O=C(CCc1nnc2sc(OCc3ccccc3)nn12)c1nc2ccc([N+](=O)[O-])cc2[nH]1 | 97.9% |
| S=c1nc2[nH]c3ccccc3c2n[nH]1 | 148% |
| c1ccc([P+](CCC[P+](c2ccccc2)(c2ccccc2)c2ccccc2)(c2ccccc2)c2ccccc2)cc1 | 30.5% |
| COC(=O)[C@]12CC[C@@H](C)[C@H](C)[C@@H]1C1=CC[C@@H]3[C@@]4(C)C[C@@H](OC(C)=O)[C@H](O)[C@@](C)(CO)[C@@H]4[C@H](O)C[C@@]3(C)[C@]1(C)CC2 | -56.6% (active) |
| C/C(=N/NC(N)=S)C(=O)O | 85.3% |
| Cc1sc2c(c1C)c(=O)nc1c(-c3nc(-c4ccccc4)cs3)n[nH]n12 | 94.1% |
| O=C1c2ccccc2CCC1(Br)Br | -31.3% (active) |
| Cn1c(=O)c2c(nc3n(-c4ccc(Cl)cc4Cl)c(Sc4nc(-c5ccccc5)c(C#N)c(=O)[nH]4)cn23)n(C)c1=O | 76.5% |
| COc1ccc(-n2nc(C)c3c(Nc4ccc(NC(=O)Nc5cccc(C(F)(F)F)c5)cc4)ncnc32)cc1 | -1.99% (active) |
| COC(=O)CC/C(C)=N\Nc1ccc([N+](=O)[O-])cc1 | 24.5% |
| Cc1nc2c(c(=O)[nH]1)OCN(Cc1ccccc1)C2 | 96.5% |
| COc1ccc(/C=C/c2nc(Nc3ccc(S(=O)(=O)Nc4nc(C)cc(C)n4)cc3)c3ccccc3n2)cc1 | 73.6% |
| COc1ccc(C(C)=O)cc1S(N)(=O)=O | 74.7% |
| COS(=O)(=O)CCN(CCOS(C)(=O)=O)S(C)(=O)=O | 82.9% |
| COc1cccc(-c2nc3occn3c2-c2ccnc(NCCNS(=O)(=O)c3cccc4ccccc34)n2)c1 | 121% |
| CCCCCCCCCCNC(=O)CCl | 95.8% |
| S=c1[nH]ccn1-c1c(Cl)cccc1Cl | 93.5% |
| COc1ccc(-n2c(=O)n(-c3ccc(-c4nc5ccc(F)cc5s4)cc3)c(=O)c3cccnc32)cc1 | 102% |
| Oc1[nH]c2ccccc2c1/C=c1/ccc2c(c1)N=C(c1cc(F)cc(F)c1)N=2 | 54.2% |
| O=C1N=C(N2CCOCC2)S/C1=C\c1cn(-c2ccccc2)nc1-c1ccccc1 | 105% |
